Assay results as given in PubChem BioAssay (NCI).
The panel holds about 83,000 compounds, 20% with a hit somewhere; the sample as a whole holds those more often.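 Activity criterion: percent growth below 10, measured after cells in 96-well plates were exposed to a single compound concentration for 48 hours.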 Unmarked numbers belong to inactive results. Calls of active or inactive are those of the source.

The molecules below were run on SK-MEL-5 melanoma (assay: NCI-60 one-dose screen, 48 h (100 = growth as untreated, 0 = no growth, -100 = all killed)). Settings: 10 µM unless noted.

| SMILES | growth |
| --- | --- |
| Brc1ccc(-c2n(Cc3ccc4ccccc4c3)c(-c3ccccc3)c(-c3ccccc3)[n+]2Cc2ccc3ccccc3c2)cc1 | -98.6% (active) |
| O=C1CCCc2cc(OCC(=O)N3CCCCC3)ccc2N1 | 104% |
| COc1cc2c3c(n(CCCN4CCC[C@@H]4CO)c(=O)c2cc1OC)-c1cc2c(cc1C3=O)OCO2 | -90.8% (active) |
| CC(=O)c1c(N)c(C#N)cn1-c1ccc(Cl)cc1Cl | 98.8% |
| Cc1ccc(C2CC(c3ccc(S(=O)(=O)NCCNc4nc(Nc5ccc(F)cc5)nc(N(C)C)n4)cc3)=Nc3c(N)nc(N)nc3N2)cc1 (stereo not drawn) | 29.1% |
| Cc1ccc(C(=O)C(c2c[nH]c3ccccc23)c2c[nH]c3ccccc23)cc1 | 83% |
| COc1cc(-c2nc3ccc(C)cc3[nH]2)ccc1OCc1nnc(-c2ccc(Br)cc2)o1 | 20.2% |
| Nc1nnc(-c2c[nH]c3ccc(Br)cc23)c(-c2c[nH]c3ncc(Br)cc23)n1 | 44.2% |
| Cc1ccc(-c2nc(C#N)c(S(=O)(=O)N3CCN(S(=O)(=O)c4ccc(Cl)cc4)CC3)o2)cc1 | 94.4% |
| CCOC(=O)C1=C(N)N(c2ccccc2)C2=C(C(=O)CC(C)(C)C2)C1c1ccccc1Cl (stereo not drawn) | 60.5% |
| Cc1ccc(C(=O)NN2C(=O)/C(=C/C=C/c3ccc([N+](=O)[O-])o3)SC2=S)cc1 | -100% (active) |
| CCCS(=O)(=O)N1CCCC(C(=O)Nc2nc3ccc(NC(=O)c4ccc(F)c(OC)c4F)cc3s2)C1 (stereo not drawn) | -41% (active) |
| O=C1CC(Sc2n[nH]c(-c3ccncc3)n2)C(=O)N1c1ccc(Br)cc1 (stereo not drawn) | 115% |
| COc1ccc(NC(=O)Nc2ccc(OCc3ccc(F)cc3)cc2)cc1 | 76.6% |
| COc1ccc(/C=C/c2nc3ccccc3n3c(-c4ccc(Cl)cc4)nnc23)cc1 | 98.6% |
| CC1(C)CC[C@]2(C(=O)O)CC[C@]3(C)C(=CCC4[C@@]5(C)C[C@@H](O)[C@@H]6OC(c7ccccc7Br)OC[C@@]6(C)C5CC[C@]43C)C2C1 (stereo partly drawn) | 7% (active) |
| CC(=O)OCC1OC(OC2C(COC(C)=O)OC(n3cc(COc4ccc5ccc(=O)oc5c4)nn3)C(OC(C)=O)C2OC(C)=O)C(OC(C)=O)C(OC(C)=O)C1OC(C)=O (stereo not drawn) | 99.2% |

| SMILES | growth |
| --- | --- |
| COc1ccc(Cc2nn(CC(=O)N/N=C/c3ccc(F)cc3)c(=O)c3c(C)noc23)cc1 | 82.2% |
| O=C(c1ccccc1)C(c1c[nH]c2ccccc12)c1c[nH]c2ccccc12 | 92.5% |
| N=C1N=C(SCc2nc3ccccc3[nH]2)NC(=O)/C1=C/c1ccc(Cl)cc1 | 98.3% |
| Cn1cc(-c2cc3nc(-c4c[nH]c5ccc(Cl)cc45)cc(N)n3n2)c2ccccc21 | -84.8% (active) |
| CC1(C)CC[C@]2(C(=O)O)CC[C@]3(C)C(=CCC4[C@@]5(C)C[C@@H](O)[C@@H]6OC(c7ccco7)OC[C@@]6(C)C5CC[C@]43C)C2C1 (stereo partly drawn) | -33.2% (active) |
| COc1ccc(C2CC(c3ccc(S(=O)(=O)NCCNc4nc(Nc5ccc(F)cc5)nc(N(C)C)n4)cc3)=Nc3c(N)nc(N)nc3N2)cc1 (stereo not drawn) | 71.7% |
| O=C(Nc1ccccc1)N1CCN(c2cc(-c3cn(-c4ccccc4)nc3-c3cccc(O)c3)ccn2)CC1 | 40% |
| CNS(=O)(=O)c1ccc(Nc2ccc(C(F)(F)F)cc2)c(-c2cn(C)cn2)c1 | 60.1% |
| CCS(=O)(=O)N1CCCC(C(=O)Nc2nc3ccc(NC(=O)c4ccc(F)c(OC)c4F)cc3s2)C1 (stereo not drawn) | -7.02% (active) |
| COc1ccc(CCC2c3c(cc4c(c3OC)OCO4)CCN2C)cc1 (stereo not drawn) | -98.9% (active) |
| Nc1nc(-c2ccccc2)c(N=Nc2ccc([N+](=O)[O-])cc2Cl)s1 | 42.5% |
| CN(C)c1nc(NCCNS(=O)(=O)c2ccc(C3=Nc4c(N)nc(N)nc4NC(c4ccccc4)C3)cc2)nc(Nc2ccc(F)cc2)n1 (stereo not drawn) | 33.7% |
| N/C(=N\c1nc2ccccc2s1)NC(=O)Nc1ccc(Cl)cc1Cl | -56.5% (active) |
| CCCCn1c(O)c(N=Nc2nc(-c3cc4ccccc4oc3=O)cs2)c2cc(Br)ccc21 | 98.3% |
| Cc1cccc(-c2nc(Nc3cccc(S(N)(=O)=O)c3)c3ccccc3n2)c1 | 56.5% |
| Cn1cc(-c2cc(N)n3nc(-c4cn(C)c5ccccc45)cc3n2)c2cc(Br)ccc21 | -63.5% (active) |
